Reference: PubChem BioAssay (NCATS)
Values joined by “and” are separate entries in the source; they are usually repeats but may differ in a detail not shown here. Identical values can stand only once. Results filed as inconclusive are left out. Some structures have more than one record in an assay (separate samples or runs), and their calls can disagree. Active and inactive are the calls of the source. Unless noted, calls come from the whole dose curve; as a rule, active = well fitted curve in the direction sought with a large enough effect; inconclusive = small, poorly fitted or top-dose-only effect, or another doubt; inactive = no such curve, though single readings can be large; an effect the other way counts as inactive or inconclusive.

What was measured:
[1] = qHTS assay for small molecule antagonists of retinoid X receptor alpha signaling (AID 588546; active = well fitted inhibition curve with a large enough effect in the signal ratio, with a control signal flat, not every such curve was filed as active; the % refers to the signal ratio;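 note: cells stimulated with 9-cis-retinoic acid as agonist; % is set by controls: 0 for no effect and ±100 for the full control effect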); conditions: HEK293T RXRa-UAS-bla, beta-lactamase ratio, antagonist mode; measured here: W530 green channel, cytotoxicity proxy
Outline: (§1)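 Beta-lactamase reporter inhibition, read as CCF4 fluorescence ratio (ex 405, em 460/530 nm) after 2 h at RT. HEK293T UAS-bla cells, 2500/well, were stimulated with 9-cis-RA at 500 or 100 nM final alongside test compound for 18 h at 37 C.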

[2] = target: Retinoic acid receptor RXR-alpha (Homo sapiens) (UniProt P19793); assay: as above; conditions: HEK293T RXRa-UAS-bla, beta-lactamase ratio, antagonist mode
Outline: as §1

[3] = target: Thyroid hormone receptor beta (Homo sapiens) (UniProt P10828); assay: qHTS assay for small molecule antagonists of thyroid hormone receptor beta signaling (AID 588547; active = well fitted inhibition curve with a large enough effect in the signal ratio, with a control signal flat, not every such curve was filed as active; the % refers to the signal ratio;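 note: cells stimulated with 0.4 nM T3 agonist during compound exposure; % is set by controls: 0 for no effect and ±100 for the full control effect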); conditions: TR-UAS-bla HEK293, beta-lactamase ratio, antagonist mode, 18 h
Outline: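 TR-UAS-bla GripTite HEK293 cells in 2% charcoal/dextran FBS medium were preincubated 4 h at 37 C, given compound (0.59 nM to 92 uM) plus 0.4 nM T3 (final) for 18 h, then CCF4 for 2 h at RT; Hill fit gave IC50.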

[4] = target: Voltage-gated inwardly rectifying potassium channel KCNH2 (Homo sapiens) (UniProt Q12809); assay: qHTS Assay for Small Molecule Inhibitors of the Human hERG Channel Activity (AID 588834); conditions: U2OS BacMam hERG, FluxOR thallium flux fluorescence; series mostly up to 46.1 µM;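 note: lower thallium flux fluorescence means stronger hERG block; nearly all actives have a fitted effect of over 50% in size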; note: potency is the fitted concentration of half-maximal effect
Outline: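 Homogeneous FluxOR thallium flux assay using hERG-expressing U2OS cells (BacMam). Compound treatment about 10 minutes preceded stimulation; reduced fluorescence taken as channel block.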

[5] = target: Luciferin 4-monooxygenase (Photinus pyralis) (UniProt P08659); assay: Biochemical firefly luciferase enzyme assay for NPC (AID 624030); note: nearly all actives have a fitted effect of over 70% in size; note: potency is the fitted concentration of half-maximal effect; conditions: purified P. pyralis luciferase, luminescence, 5 min; series mostly up to 58.6 µM
Outline: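 Counter-screen for direct inhibition of the luciferase enzyme by approved-drug library compounds, run at 10 nM enzyme in 50 mM Tris acetate (final). Luminescence was read within 5 min of enzyme-buffer addition and normalized to PTC124 versus DMSO (0%).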

[6] = S16 Schwann cell viability assay (CellTiter-Glo assay) (AID 624031); conditions: S16 rat Schwann cells viability, 24 h; series mostly up to 57.5 µM;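 note: cellular ATP luminescence as a viability measure; plate controls were DMSO-treated cells for no effect and cell-free wells for full effect; nearly all actives have a fitted effect of over 70% in size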
Outline: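 Native S16 rat Schwann cells in DMEM/10% FBS without phenol red were incubated overnight, then exposed to compounds for 24 h at 37 °C/5% CO2. Viability was read as ATP luminescence (CellTiter-Glo), normalized to no-cell wells and DMSO (0%).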

[7] = S16 Schwann cell PMP22 intronic element firefly luciferase assay (AID 624032); conditions: S16 rat Schwann cells, PMP22 element FLuc, 24 h; series mostly up to 57.5 µM;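 note: plate controls were DMSO for no effect and PTC124 positive control mean for full effect; nearly all actives have a fitted effect of over 30% in size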
Outline: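 Rat S16 Schwann cells stably carrying a PMP22 intronic element-driven Fluc reporter were seeded overnight, then exposed to compounds for 24 h at 37 °C. Luminescence was normalized to PTC124 (positive control) and DMSO (0% activity).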

[8] = qHTS assay for small molecule activators of the p53 signaling pathway (AID 651743; active = well fitted activation curve with a large enough effect in the signal ratio, not every such curve was filed as active; the % refers to the signal ratio; note: % of control where 0% means no effect); conditions: HCT-116 p53RE-bla, beta-lactamase FRET ratio, 16 h; activation: stronger effect = higher value
Outline: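 Agonist-mode quantitative HTS in HCT-116 cells carrying a p53-response-element beta-lactamase reporter; 16 h compound treatment at 37 C, then FRET substrate loading for 2 h at room temperature and fluorescence read.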

[9] = qHTS assay for small molecule activators of the nuclear factor-kappa B (NF-kB) signaling pathway (AID 651749; active = well fitted activation curve with a large enough effect in the signal ratio; the % refers to the signal ratio; note: % of control where 0% means no effect); conditions: NF-kB-bla ME-180 cells, beta-lactamase FRET ratio, 16 h; stronger effect = higher value
Outline: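 Human ME-180 cervical cells with an NF-kB-bla construct; compounds added via 23 nL pin transfer, DMSO as vehicle; incubation 16 hr. Reporter activity measured by FRET disruption.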

[10] = qHTS assay for small molecule agonists of the antioxidant response element (ARE) signaling pathway (AID 651741; active = well fitted activation curve with a large enough effect in the signal ratio; the % refers to the signal ratio; note: % of control where 0% means no effect); conditions: HepG2 ARE-bla reporter, beta-lactamase FRET ratio, 16 h; series mostly up to 96 µM
Outline: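 Reporter: beta-lactamase under ARE, stably in HepG2. Exposure: 16 h, 37 C, compounds delivered in DMSO by pin tool after 5 h cell preincubation. Readout: FRET substrate fluorescence after 2 h at RT.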

[11] = target: Tumor necrosis factor (Homo sapiens) (UniProt P01375); assay: qHTS assay to identify small molecules that stimulate Tumor Necrosis Factor-alpha (TNF-alpha) secretion (AID 651757; active = well fitted curve in the direction sought with a large enough effect in the signal ratio; the % refers to the signal ratio; note: 0% is about no effect); conditions: Human cells, HTRF 665/615 ratio; series mostly up to 92.2 µM
Outline: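 Secreted TNF-alpha quantified by TR-FRET sandwich of two labeled anti-TNF-alpha antibodies, incubated 3 hr at room temperature. Preceded by 17 hr, 37 C compound treatment of THP-1 cells at 3000 cells/well.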

[12] = qHTS assay to identify small molecules that stimulate interleukin-8 (IL-8) secretion (AID 651758; active = well fitted activation curve with a large enough effect in the signal ratio; the % refers to the signal ratio; note: 0% is about no effect); conditions: HTRF ratio (665/615); series mostly up to 92.2 µM
Outline: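 Quantitative HTS in THP-1 monocytic cells at 2000 cells per well, with 16 hrs compound incubation at 37 C. IL-8 in the medium was then quantified by HTRF immunoassay, read after 1-3 hrs at room temperature.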

[13] = S16 Schwann cell PMP22 intronic element beta-lactamase assay (AID 624044; calls by dose curve;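 note: 0% = DMSO and -100% = potassium clavulanate positive control; nearly all actives have a fitted effect of over 15% in size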); conditions: S16 rat Schwann cells, PMP22 element beta-lactamase FRET, 24 h; series mostly up to 38.3 µM
Outline: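 Beta-lactamase reporter under a PMP22 intronic regulatory element in stable S16 rat Schwann cells; 24 h compound exposure. 460 nm blue signal normalized between DMSO (0%) and potassium clavulanate, with 535 nm FRET tracking viability; curves classed by r2 and response.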

[14] = qHTS assay for small molecule disruptors of the mitochondrial membrane potential - 1 hr assay (AID 651754; calls by dose curve; note: potency is the fitted concentration of half-maximal effect; nearly all actives have a fitted effect of over 35% in size); conditions: series mostly up to 92.2 µM
Outline: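 Mitochondrial potential in living HepG2 cells after 1 hr compound treatment at 37C was read with Mito-MPS dye added for a further 30 min. Red aggregate and green monomer fluorescence were measured; loss of potential leaves dye as cytoplasmic monomers.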

[15] = qHTS assay for small molecule disruptors of the mitochondrial membrane potential - 5 hr assay (AID 651755; calls by dose curve; note: % is set by controls: 0 for no effect and ±100 for the full control effect; nearly all actives have a fitted effect of over 40% in size); conditions: JC-1-type ratio dye; series mostly up to 92.2 µM
Outline: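 Seed HepG2 overnight, add compound, incubate 5 hr at 37C and 5% CO2, stain 30 min with Mito-MPS, then measure monomer (490/535 nm) and aggregate (540/590 nm) fluorescence.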

Luciferin 4-monooxygenase (Photinus pyralis), sequence (P08659 whole entry, looked up): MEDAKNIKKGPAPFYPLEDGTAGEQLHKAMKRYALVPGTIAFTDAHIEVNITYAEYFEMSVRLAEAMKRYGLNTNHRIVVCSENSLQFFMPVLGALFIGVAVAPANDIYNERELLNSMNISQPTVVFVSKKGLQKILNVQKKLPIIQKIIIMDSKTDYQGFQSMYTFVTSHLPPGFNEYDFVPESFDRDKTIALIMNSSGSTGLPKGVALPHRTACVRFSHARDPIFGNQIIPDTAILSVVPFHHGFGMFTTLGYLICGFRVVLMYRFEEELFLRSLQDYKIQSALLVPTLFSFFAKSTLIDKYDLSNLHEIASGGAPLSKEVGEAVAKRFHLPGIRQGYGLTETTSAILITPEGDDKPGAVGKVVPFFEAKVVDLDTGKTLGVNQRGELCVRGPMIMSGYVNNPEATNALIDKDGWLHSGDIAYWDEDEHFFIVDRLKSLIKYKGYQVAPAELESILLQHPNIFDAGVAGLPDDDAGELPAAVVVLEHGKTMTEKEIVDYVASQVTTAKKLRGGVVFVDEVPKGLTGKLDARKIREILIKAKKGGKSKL
Retinoic acid receptor RXR-alpha (Homo sapiens), sequence (P19793 whole entry, looked up): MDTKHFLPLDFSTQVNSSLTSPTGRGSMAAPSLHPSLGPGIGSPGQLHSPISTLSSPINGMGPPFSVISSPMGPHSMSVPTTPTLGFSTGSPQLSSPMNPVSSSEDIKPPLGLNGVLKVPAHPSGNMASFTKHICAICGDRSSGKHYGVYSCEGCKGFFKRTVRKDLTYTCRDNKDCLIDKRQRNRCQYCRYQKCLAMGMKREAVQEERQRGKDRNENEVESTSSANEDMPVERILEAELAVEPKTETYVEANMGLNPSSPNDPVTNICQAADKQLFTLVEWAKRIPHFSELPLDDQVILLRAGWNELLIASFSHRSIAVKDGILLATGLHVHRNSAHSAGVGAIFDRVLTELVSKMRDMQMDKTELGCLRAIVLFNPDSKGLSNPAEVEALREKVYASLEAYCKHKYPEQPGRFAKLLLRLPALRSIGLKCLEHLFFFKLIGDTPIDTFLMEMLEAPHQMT
Thyroid hormone receptor beta (Homo sapiens), sequence (P10828 whole entry, looked up): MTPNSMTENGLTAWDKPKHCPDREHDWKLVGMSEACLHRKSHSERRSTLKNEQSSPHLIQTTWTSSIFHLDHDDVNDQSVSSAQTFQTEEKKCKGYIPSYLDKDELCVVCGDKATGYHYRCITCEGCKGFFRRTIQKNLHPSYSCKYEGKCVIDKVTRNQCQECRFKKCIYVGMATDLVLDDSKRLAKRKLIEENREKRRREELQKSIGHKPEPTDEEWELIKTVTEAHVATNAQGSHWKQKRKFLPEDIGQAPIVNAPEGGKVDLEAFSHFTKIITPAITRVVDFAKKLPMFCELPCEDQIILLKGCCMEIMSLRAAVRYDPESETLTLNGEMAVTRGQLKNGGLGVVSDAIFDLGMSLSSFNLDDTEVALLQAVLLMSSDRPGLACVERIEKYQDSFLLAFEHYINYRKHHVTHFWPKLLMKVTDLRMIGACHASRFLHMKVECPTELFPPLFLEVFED
Voltage-gated inwardly rectifying potassium channel KCNH2 (Homo sapiens), sequence (Q12809 whole entry, looked up): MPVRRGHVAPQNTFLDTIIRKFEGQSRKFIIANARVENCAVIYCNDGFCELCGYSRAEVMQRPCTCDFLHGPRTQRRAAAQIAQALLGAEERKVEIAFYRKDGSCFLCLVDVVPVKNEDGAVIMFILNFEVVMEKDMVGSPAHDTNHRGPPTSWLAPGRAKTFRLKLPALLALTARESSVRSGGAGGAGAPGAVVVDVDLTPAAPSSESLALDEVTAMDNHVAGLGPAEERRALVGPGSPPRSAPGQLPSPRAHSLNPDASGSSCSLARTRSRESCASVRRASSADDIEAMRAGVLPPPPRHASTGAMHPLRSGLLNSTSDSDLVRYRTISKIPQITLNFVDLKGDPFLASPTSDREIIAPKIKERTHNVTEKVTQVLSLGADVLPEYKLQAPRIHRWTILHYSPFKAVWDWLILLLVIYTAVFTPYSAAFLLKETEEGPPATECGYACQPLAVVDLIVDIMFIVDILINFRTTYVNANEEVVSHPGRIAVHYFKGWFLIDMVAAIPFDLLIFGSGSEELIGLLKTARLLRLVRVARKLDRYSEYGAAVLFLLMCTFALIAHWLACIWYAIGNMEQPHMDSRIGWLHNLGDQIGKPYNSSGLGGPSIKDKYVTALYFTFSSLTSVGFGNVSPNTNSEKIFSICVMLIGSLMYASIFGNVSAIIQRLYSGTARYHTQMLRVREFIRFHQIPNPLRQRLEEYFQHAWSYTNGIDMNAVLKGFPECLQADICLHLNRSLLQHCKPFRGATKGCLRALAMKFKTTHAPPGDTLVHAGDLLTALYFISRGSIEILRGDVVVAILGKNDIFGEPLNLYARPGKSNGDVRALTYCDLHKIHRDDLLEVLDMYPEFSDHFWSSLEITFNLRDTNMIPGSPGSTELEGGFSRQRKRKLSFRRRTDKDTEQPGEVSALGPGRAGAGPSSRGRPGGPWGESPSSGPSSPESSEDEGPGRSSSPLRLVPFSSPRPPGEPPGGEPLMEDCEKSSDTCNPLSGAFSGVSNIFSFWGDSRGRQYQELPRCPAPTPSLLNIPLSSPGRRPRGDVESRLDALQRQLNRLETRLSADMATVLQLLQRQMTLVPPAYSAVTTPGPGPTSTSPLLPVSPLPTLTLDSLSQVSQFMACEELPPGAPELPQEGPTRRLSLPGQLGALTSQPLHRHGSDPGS
Tumor necrosis factor (Homo sapiens), sequence (P01375 whole entry, looked up): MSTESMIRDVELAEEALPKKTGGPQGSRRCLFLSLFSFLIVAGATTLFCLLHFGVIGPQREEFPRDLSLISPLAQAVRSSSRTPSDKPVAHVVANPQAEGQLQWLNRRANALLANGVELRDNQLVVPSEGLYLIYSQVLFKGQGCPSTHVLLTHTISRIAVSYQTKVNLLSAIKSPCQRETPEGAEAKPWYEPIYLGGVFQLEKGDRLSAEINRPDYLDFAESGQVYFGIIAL

CCCCCCCC/C=C\CCCCCCCCN
inactive: max response [2] 8.18% | activity change % (negative = inhibition) [3] -4.57% | Potency [4] | Potency [5] | Potency [6] | Potency [7] | activation [8] 4.37%
0.483%: max response [1]

O=C(O)c1ccc(S(=O)(=O)N(Cl)Cl)cc1
-4.72%: max response [1]
inactive: max response [2] 3.99% | activity change % (negative = inhibition) [3] 9.05% | Potency [4] | Potency [5] | Potency [6] | Potency [7] | activation [8] -0.128% | activation [9] -0.114%

CC(C)(C)CC(C)(C)c1ccc(O)c(-n2nc3ccccc3n2)c1
inactive: activity change % (negative = inhibition) [3] -12.9% | Potency [4] | Potency [5] | Potency [6] | Potency [7] | activation [8] -5.96% | activation [9] 1.97%

O=C1c2cccc3c2[C@H](CCC3)CN1[C@@H]1CN2CCC1CC2
active: Potency [4] 12.6 µM

CC(=O)OCC1=C(C(=O)O)N2C(=O)[C@@H](NC(=O)CSc3ccncc3)[C@H]2SC1
inactive: Potency [4]

NC(=O)c1ccccc1O
-19%: max response [1]
inactive: max response [2] 18.9% | activity change % (negative = inhibition) [3] -15.4% | Potency [4] | Potency [5] | Potency [6] | Potency [7] | Potency [10] | activation [8] -1.87% | activation [9] -1.49% | outcome [11] | outcome [12]

CCCCC(CC)COC(=O)c1ccc(N(C)C)cc1 (centres undefined)
active: Potency [14] 7.5 µM
inactive and 28.2 µM (active): Potency [4]
inactive: max response [2] -1.36% and 6.53% | activity change % (negative = inhibition) [3] -0.537% and 3.83% | Potency [5] | Potency [6] | Potency [7] | Potency [13] | activation [8] 0.436% and -4.01% | activation [9] -1.46% and -0.821% | Potency [15] | outcome [11]
-15.4% and -7.64%: max response [1]

CC1(COc2ccc(CC3SC(=O)NC3=O)cc2)CCCCC1 (centres undefined)
inactive: max response [2] -22.1% | activity change % (negative = inhibition) [3] -31.9% | Potency [6] | Potency [7] | Potency [13] | activation [9] 0.57%
20.2%: max response [1]
active: Potency [5] 16.1 µM
